Test results as given in PubChem BioAssay (NCI).
Compounds without any hit were thinned out: in the full panel of roughly 83,000, 20% have a hit.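 Step 1: grow cells in 96-well plates. Step 2: add test compound at a single concentration. Step 3: incubate 48 h. Step 4: record percent growth.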 Activity calls are given as the source filed them. How the source made its calls: active means growth percent below 10; inactive means the rest.

Columns and labels:
Test in all cases: NCI-60 one-dose screen, 48 h (100 = growth as untreated, 0 = no growth, -100 = all killed)
Settings in all cases: 10 µM unless noted
NCI-H23 lung = test system: NCI-H23 lung
NCI-H226 lung = test system: NCI-H226 lung
NCI-H322M lung = test system: NCI-H322M lung
HOP-62 NSCLC = test system: HOP-62 NSCLC
NCI-H460 lung = test system: NCI-H460 lung
HOP-92 NSCLC = test system: HOP-92 NSCLC
NCI-H522 lung = test system: NCI-H522 lung
A549/ATCC NSCLC = test system: A549/ATCC NSCLC
786-0 renal = test system: 786-0 renal
COLO 205 colon = test system: COLO 205 colon

Measured: growth

COc1cc2c(cc1OC)CC[N+](CCC[N+](C)(C)C)=C2
inactive: NCI-H23 lung 106% | NCI-H226 lung 104% | NCI-H322M lung 88.6% | HOP-62 NSCLC 84% | NCI-H460 lung 109% | HOP-92 NSCLC 96.1% | NCI-H522 lung 80.3% | A549/ATCC NSCLC 97.4% | 786-0 renal 96.2% | COLO 205 colon 108%

CCCCCN(CCCCC)CC(O)c1c(Cl)ccc2ccccc12 (stereo not given)
inactive: NCI-H23 lung 54.1% | NCI-H226 lung 70.4% | NCI-H322M lung 71.2% | HOP-62 NSCLC 80.5% | NCI-H460 lung 66.5% | HOP-92 NSCLC 68.1% | NCI-H522 lung 79% | A549/ATCC NSCLC 67.6% | 786-0 renal 71.7% | COLO 205 colon 72.9%

O=C1/C(=C/c2ccccc2)COc2ccc(O)cc21
inactive: NCI-H23 lung 97.2% | NCI-H226 lung 104% | NCI-H322M lung 99.3% | HOP-62 NSCLC 104% | NCI-H460 lung 103% | HOP-92 NSCLC 93.7% | NCI-H522 lung 73.5% | A549/ATCC NSCLC 90.5% | 786-0 renal 86.9% | COLO 205 colon 93.2%

CN(C)c1ccc(/C=N/NC(=O)CSc2nc3sc4c(c3c(=O)n2-c2ccccc2)CCCCC4)cc1
inactive: NCI-H23 lung 29.7% | NCI-H226 lung 96.5% | NCI-H322M lung 44.9% | HOP-62 NSCLC 21.5% | HOP-92 NSCLC 50.3% | NCI-H522 lung 21.2% | 786-0 renal 45% | COLO 205 colon 33.8%
active: NCI-H460 lung 1.49% | A549/ATCC NSCLC 6.63%

CCOC(=O)CC1C(CNC(=O)NC)OC(n2cnc3c(NC(=O)Nc4ccccc4)ncnc32)C1O[Si](C)(C)C(C)(C)C (stereo not given)
inactive: NCI-H23 lung 91.7% | NCI-H226 lung 75.9% | NCI-H322M lung 90.5% | HOP-62 NSCLC 78.9% | NCI-H460 lung 47.6% | HOP-92 NSCLC 63.1% | NCI-H522 lung 80.2% | A549/ATCC NSCLC 22.4% | 786-0 renal 76.1% | COLO 205 colon 43%

COc1cccc(NC(=O)c2sc3nc(C)c(C(=O)c4ccccc4)cc3c2N)c1
inactive: NCI-H23 lung 101% | NCI-H226 lung 93.9% | NCI-H322M lung 84.3% | HOP-62 NSCLC 89.7% | NCI-H460 lung 61.2% | HOP-92 NSCLC 86.9% | NCI-H522 lung 92.5% | A549/ATCC NSCLC 35.1% | 786-0 renal 89% | COLO 205 colon 107%

COc1ccc(C2CC(=O)Oc3c(OC)c4c(c(OC)c32)OCO4)cc1 (stereo not given)
inactive: NCI-H23 lung 98.1% | NCI-H226 lung 112% | NCI-H322M lung 90.1% | HOP-62 NSCLC 84.9% | NCI-H460 lung 107% | HOP-92 NSCLC 101% | NCI-H522 lung 85.7% | A549/ATCC NSCLC 97.6% | 786-0 renal 100% | COLO 205 colon 103%

CNC1=C(Br)C(=O)c2c(C(=O)OC)c(C)nc(C)c2C1=O
inactive: NCI-H23 lung 31.8% | NCI-H226 lung 86.3% | NCI-H322M lung 81.5% | HOP-62 NSCLC 99.9% | NCI-H460 lung 30.4% | HOP-92 NSCLC 104% | NCI-H522 lung 64.3% | A549/ATCC NSCLC 58.1% | 786-0 renal 102% | COLO 205 colon 30.9%

N#CSCc1cc(Cl)c(CSC#N)cc1Cl
inactive: NCI-H23 lung 72.8% | NCI-H226 lung 73.3% | NCI-H322M lung 112% | HOP-62 NSCLC 113% | NCI-H460 lung 74.6% | HOP-92 NSCLC 11.8% | NCI-H522 lung 22.5% | A549/ATCC NSCLC 120% | 786-0 renal 71.4% | COLO 205 colon 61.6%

O=c1oc2ccccc2cc1-c1nn(-c2ccccc2)cc1/C=N/Nc1nc(-c2ccccc2)c(N=Nc2ccccc2)s1
inactive: NCI-H23 lung 88.1% | NCI-H226 lung 99.5% | NCI-H322M lung 105% | HOP-62 NSCLC 71.6% | NCI-H460 lung 73.5% | HOP-92 NSCLC 79.7% | NCI-H522 lung 41.5% | A549/ATCC NSCLC 50.1% | 786-0 renal 90.7% | COLO 205 colon 72.8%

OC1CSSC1Cn1cnc2c(Nc3ccc(F)c(Cl)c3)ncnc21 (stereo not given)
inactive: NCI-H23 lung 60.2% | NCI-H226 lung 87.9% | NCI-H322M lung 74.1% | HOP-62 NSCLC 93.2% | NCI-H460 lung 68.4% | HOP-92 NSCLC 137% | NCI-H522 lung 69.2% | A549/ATCC NSCLC 77.5% | 786-0 renal 108% | COLO 205 colon 111%

Cn1cc(-c2nc(-c3c[nH]c4c(Cl)nccc34)cs2)c2ccccc21
inactive: NCI-H23 lung 98.6% | NCI-H226 lung 103% | NCI-H322M lung 99.4% | HOP-62 NSCLC 92.5% | NCI-H460 lung 95.5% | HOP-92 NSCLC 80.4% | NCI-H522 lung 85.5% | A549/ATCC NSCLC 66.7% | 786-0 renal 87.4% | COLO 205 colon 102%

[2H]C([2H])([2H])Oc1c(F)cccc1/C=C/C(=O)/C=C(O)/C=C/c1cccc(F)c1OC([2H])([2H])[2H]
inactive: NCI-H23 lung 86.1% | NCI-H226 lung 108% | NCI-H322M lung 102% | HOP-62 NSCLC 110% | NCI-H460 lung 99.1% | HOP-92 NSCLC 89.4% | NCI-H522 lung 87.4% | A549/ATCC NSCLC 90.9% | 786-0 renal 103% | COLO 205 colon 114%

CCOc1ccc(N2C(=O)CCSC2=S)cc1
inactive: NCI-H23 lung 102% | NCI-H226 lung 100% | NCI-H322M lung 108% | HOP-62 NSCLC 118% | NCI-H460 lung 106% | HOP-92 NSCLC 89% | NCI-H522 lung 90.9% | A549/ATCC NSCLC 106% | 786-0 renal 106% | COLO 205 colon 112%

COc1ccc2c(c1)C(c1c[nH]c3ccccc13)(c1c[nH]c3ccccc13)CCO2
inactive: NCI-H23 lung 53.3% | NCI-H226 lung 64.1% | NCI-H322M lung 66.1% | HOP-62 NSCLC 49.1% | NCI-H460 lung 47.4% | HOP-92 NSCLC 35.6% | A549/ATCC NSCLC 24.1% | 786-0 renal 58.8% | COLO 205 colon 39.9%
active: NCI-H522 lung 6.18%

CC(=O)O[C@H]1C[C@@]2(C)[C@@H](C[C@@H](O)[C@H]3[C@@]4(C)CC[C@H](N5CCCC5)[C@@H](C)[C@@H]4CC[C@@]32C)/C1=C(\CCC=C(C)C)C(=O)O
inactive: NCI-H23 lung 95.7% | NCI-H226 lung 94.6% | NCI-H322M lung 101% | HOP-62 NSCLC 100% | NCI-H460 lung 101% | HOP-92 NSCLC 83.7% | NCI-H522 lung 91.2% | A549/ATCC NSCLC 102% | 786-0 renal 105% | COLO 205 colon 108%

O=C(O)COc1ccc(F)cc1
inactive: NCI-H23 lung 96.8% | NCI-H226 lung 105% | NCI-H322M lung 99.6% | HOP-62 NSCLC 98.7% | NCI-H460 lung 113% | HOP-92 NSCLC 102% | NCI-H522 lung 93.8% | A549/ATCC NSCLC 99.6% | 786-0 renal 102% | COLO 205 colon 116%

CCOC(=O)c1ccc2c(c1)c1c(C)c3cnccc3c(C)c1n2C
active: NCI-H23 lung -51.2% | NCI-H226 lung -33.6% | NCI-H322M lung -14.1% | HOP-62 NSCLC -47.3% | NCI-H460 lung -17.2% | HOP-92 NSCLC -24.2% | NCI-H522 lung -79.1% | A549/ATCC NSCLC -11.8% | 786-0 renal -95.7% | COLO 205 colon -63.9%

C#Cc1cccc(Nc2nc(Cl)nc3cc(NC(=O)CCl)ccc23)c1
active: NCI-H23 lung -73.9% | NCI-H226 lung -49.4% | NCI-H322M lung -73.1% | HOP-62 NSCLC -77% | NCI-H460 lung -58.9% | HOP-92 NSCLC -82.7% | NCI-H522 lung -69.1% | 786-0 renal -83.6% | COLO 205 colon -70.5%
inactive: A549/ATCC NSCLC 13.1%

Oc1ccc(C(c2ccc(O)cc2)c2ccc(Cl)cn2)cc1
inactive: HOP-62 NSCLC 61.9% | NCI-H460 lung 103% | NCI-H522 lung 57.6% | A549/ATCC NSCLC 52.1% | 786-0 renal 86.8%
active: NCI-H23 lung -4.57% | NCI-H226 lung -31% | NCI-H322M lung -18.9% | HOP-92 NSCLC -8.51% | COLO 205 colon 4.91%

Cc1c(N2CCCCC2)[nH]c2ccccc12
inactive: NCI-H23 lung 108% | NCI-H226 lung 119% | NCI-H322M lung 104% | HOP-62 NSCLC 119% | NCI-H460 lung 101% | HOP-92 NSCLC 46.8% | NCI-H522 lung 90.2% | A549/ATCC NSCLC 89% | 786-0 renal 103% | COLO 205 colon 124%

Cc1cc2c(C(C)C)c(O)c(O)c(/C=N/O)c2c(O)c1-c1c(C)cc2c(C(C)C)c(O)c(O)c(/C=N/O)c2c1O
active: NCI-H460 lung 2.59% | HOP-92 NSCLC 8.85% | NCI-H522 lung -25.7% | A549/ATCC NSCLC 4.66% | COLO 205 colon 2.49%
inactive: NCI-H23 lung 27.3% | NCI-H226 lung 33.2% | NCI-H322M lung 35.9% | HOP-62 NSCLC 11.8% | 786-0 renal 22.2%

CCN(CC)CCCC(Nc1c2ccc(Cl)cc2nc2ccc(OC)cc12)c1ccncc1 (stereo not given)
inactive: NCI-H23 lung 80.7% | NCI-H226 lung 94.5% | NCI-H322M lung 65.4% | HOP-62 NSCLC 83.4% | NCI-H460 lung 66% | HOP-92 NSCLC 65.7% | NCI-H522 lung 83.3% | A549/ATCC NSCLC 74.4% | 786-0 renal 62.7% | COLO 205 colon 69.8%

Cn1cc(-c2csc(-c3cn(C)c4ccc(F)cc34)n2)c2cnccc21
inactive: NCI-H23 lung 75.7% | NCI-H226 lung 68.5% | NCI-H322M lung 21.9% | HOP-92 NSCLC 70.8%
active: HOP-62 NSCLC -70.9% | NCI-H460 lung -73.8% | NCI-H522 lung -76% | A549/ATCC NSCLC 1.42% | 786-0 renal -91.6% | COLO 205 colon -80.1%

COc1ccc(CNc2ccc3nc(CCC4CCCCC4)[nH]c3c2)cc1
active: COLO 205 colon -23.9%
inactive: NCI-H23 lung 77.5% | NCI-H226 lung 73.8% | NCI-H322M lung 91.2% | HOP-62 NSCLC 75.8% | NCI-H460 lung 88.6% | HOP-92 NSCLC 38.3% | NCI-H522 lung 67.1% | A549/ATCC NSCLC 80.2% | 786-0 renal 62.7%

Cc1ccc(C(F)(F)F)cc1N1CCN(C(=O)[C@H]2C[C@H]2c2ccc(C(F)(F)F)nc2)CC1
inactive: NCI-H23 lung 95.5% | NCI-H226 lung 84.3% | NCI-H322M lung 99.1% | HOP-62 NSCLC 97.7% | NCI-H460 lung 106% | HOP-92 NSCLC 60.5% | NCI-H522 lung 72% | A549/ATCC NSCLC 81.5% | 786-0 renal 93% | COLO 205 colon 91.6%

Cc1ccc(C(=O)Nc2ccc(CN3CCN(C)CC3)c(C(F)(F)F)c2)cc1C#Cc1cnc(N)c2ccccc12
inactive: NCI-H226 lung 21.6% | NCI-H322M lung 17% | HOP-62 NSCLC 15%
active: NCI-H23 lung -46% | NCI-H460 lung -86.8% | HOP-92 NSCLC -14.8% | NCI-H522 lung -44.3% | A549/ATCC NSCLC -65.7% | 786-0 renal -77.4% | COLO 205 colon -66.3%
